Assay outcomes: PubChem, several laboratories
In the library only some 0.74% were active in any assay of this set; here they are far more common.
FadD28 FP inh: inhibitors of Mycobacterium tuberculosis FadD28 bisubstrate binding; FadD28 bisubstrate probe binding, fluorescence polarization; 360,000 tested, 0.22% active; inhibition, % at 12.5 µM; AID 588549; in the data active = inhibition above about 8.5%, passing the limit was not always enough
Mtb bLac sens: beta-lactam sensitization of Mtb H37Rv | 330,000 tested, 0.27% active | M. tuberculosis H37Rv growth with meropenem, percent inhibition | inhibition, % at 25 µM | AID 434955; call rule not given here;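 also: growth measured after seven days incubation then overnight dye step; 0% = bacteria only wells and 100% = bacteria with antibiotic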
Mtb UGM inh: Mtb UDP-galactopyranose mutase inhibition; purified UGM, fluorescence polarization probe displacement; inhibition, % at 10 µM; 320,000 tested, 0.06% active; AID 504406; in the data active = inhibition above about 10%, passing the limit was not always enough
Rv3671c inh: inhibits the M. tuberculosis serine protease Rv3671c; inhibition, % at 5.96 µM; AID 2606; 320,000 tested, 0.048% active; in the data active = inhibition above about 38%;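 also: extracellular domain of Rv3671c used as enzyme; 0% = enzyme with DMSO and 100% = no enzyme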
Target sequence (P9WHR9 whole entry, looked up, the tested form may be a part): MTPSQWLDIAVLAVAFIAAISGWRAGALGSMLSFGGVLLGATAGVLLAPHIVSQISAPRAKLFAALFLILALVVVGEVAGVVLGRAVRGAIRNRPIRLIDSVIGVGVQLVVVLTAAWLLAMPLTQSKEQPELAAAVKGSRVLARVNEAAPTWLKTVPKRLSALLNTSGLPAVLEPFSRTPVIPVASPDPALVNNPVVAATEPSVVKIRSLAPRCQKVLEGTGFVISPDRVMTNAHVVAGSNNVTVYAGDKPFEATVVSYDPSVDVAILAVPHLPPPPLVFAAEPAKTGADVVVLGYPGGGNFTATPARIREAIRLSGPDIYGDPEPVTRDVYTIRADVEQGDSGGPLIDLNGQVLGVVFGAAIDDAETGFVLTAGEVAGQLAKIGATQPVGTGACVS
Vc quorum ag: inducers of Vibrio cholerae quorum light production without autoinducers; V. cholerae BH1578 lux reporter, luminescence, 6 h; activation, % at 18.7 µM; 350,000 tested, 0.16% active; in the data active = activation mostly above about 9.7%, no sharp cut-off
MazF activator: MazEF (E. coli) toxin RNase activation. FAM/BHQ RNA-DNA oligo cleavage fluorescence, 5 h. 350,000 tested, 0.32% active. activation, % at 20 µM. P0AE70; in the data active = activation above about 50%
Numbers without * were called inactive; i = inactive; nt = no result shown; + = active, no number.

SMILES	FadD28 FP inh	Mtb bLac sens	Mtb UGM inh	Rv3671c inh	Vc quorum ag	MazF activator
CCc1ccc2c(c1)C(c1ccc([N+](=O)[O-])cc1)=NNC(c1ccc(Br)cc1)=N2	-3	60	52*	-10	0	12
COC(=O)CS(=O)(=O)c1cccc2cccnc12	-2	-3	2	3	i	-1
O=C(COC(=O)C1CC1)Nc1ccc(Oc2ccccc2)cc1	-2	88	1	4	0	3
N#Cc1c(-c2ccccc2F)cc(C2CC2)nc1SCC(=O)c1cccs1	0	-5	3	-9	0	65*
Cc1noc(NS(=O)(=O)c2ccc(NC(=O)/C=C/c3ccc(C(C)C)cc3)cc2)c1C	26*	-7	3	-6	i	-7
CC(C)C(=O)Nc1ccc(C(=O)Nc2ccc(S(=O)(=O)N3CCOCC3)cc2)cc1	-1	-11	1	3	0	6
Cc1ccc(C)n1-c1ccc(-c2ccn[nH]2)cc1	0	69	7	-8	0	91*
CCc1nc2ccc(C(=O)NCCOc3ccc(OC)cc3)cn2c1N(C)CCCc1ccccc1	-3	nt	nt	nt	1	nt
O=C(NCC1CCCO1)c1coc2nc3ccccc3nc12 (stereo not given)	-1	-5	2	-9	+	-35
CN(C)CCNc1ncnc2c1ncn2[C@H]1CN(Cc2cccnc2)C[C@@H](CO)O1	-3	nt	nt	nt	0	nt
CCOC(=O)c1c(NCC(C)C)c2ccccc2[nH]c1=O	-1	7	-1	2	17*	1
COC(=O)C(C)Sc1nc2ccsc2c(=O)n1Cc1ccccc1 (stereo not given)	-2	-7	1	-7	i	4
CCc1c(O)nc(SCC(=O)Nc2nc3ccccc3s2)n(C2CCCCC2)c1=O	12*	3	2	3	i	-4
COc1ccc(/C(C)=N/Nc2cccc(C(=O)O)c2)cc1OC	0	2	-1	11	-1	-1
O=C(COC(=O)C1CCN(S(=O)(=O)c2cccs2)CC1)c1cc2ccccc2o1	-2	14	-3	-5	i	60*
CC(=O)C1=C(c2cccc([N+](=O)[O-])c2)N(C(C)=O)n2c(C)nnc2S1	-3	5	0	8	-2	52*
CCn1cc(Cl)c(C(=O)Nc2nccs2)n1	-2	nt	nt	nt	-2	-5
Cc1ccc([N+](=O)[O-])cc1NC(=O)Nc1cccc(F)c1	-4	nt	nt	nt	-1	15
Cc1ccc(C(=O)CSc2nc(N)cc(=O)[nH]2)cc1	-3	-3	0	1	0	-1
CN(C)C1C(=O)C(C(N)=O)=C(O)C2(O)C(=O)C3=C(O)c4c(O)cccc4C(C)(O)C3CC12 (stereo not given)	0	99	4	-1	-1	-8
COc1cc(/C=N/NC(N)=S)ccc1OCc1ccc(C)cc1	16*	86	-1	-6	0	14
CC(=O)c1cc(NC(=O)c2cccc(C(F)(F)F)c2)c(=O)oc1/C=C/N(C)C	-3	9	-2	-7	6	180*
CCc1ccc(NC(=S)N(Cc2ccc(Cl)cc2)Cc2ccc(C(=O)O)cc2)cc1	17*	2	-1	-5	4	-10
Cc1c(Cc2ccccc2)c(=O)n2c([nH]c3ccccc32)c1C#N	0	99	-3	6	-2	-23
CN=c1scc(-c2ccco2)n1/N=C/c1ccc(O)c(O)c1	11*	nt	nt	nt	i	15
O=c1[nH]c(=O)n(-c2ccc(F)cc2)c(O)c1/C=C1\C=Nc2ccccc21	2	-3	7	-14	-2	-800
CC(=O)N1CCCc2ccccc21	2	17	2	5	2	6
NS(=O)(=O)c1ccc(CCNC(=O)COC(=O)c2nc(Cl)ccc2Cl)cc1	0	1	0	5	i	-6
COc1ccc(NC(=O)Nc2cccc3[nH]c([C@@H]4O[C@H](CO)[C@@H](O)[C@H](O)[C@H]4O)nc23)cc1OC1CCCC1	0	nt	nt	nt	0	nt
CCN(CC)c1ccc(/C=C2/C(=O)c3ccc(C(=O)O)cc3C2=O)cc1	18*	5	-20	-35	0	74*
